The values below come from the supplement of paper PMC5641865, “A screen for kinase inhibitors identifies antimicrobial imidazopyridine aminofurazans as specific inhibitors of the Listeria monocytogenes PASTA kinase PrkA” (The Journal of Biological Chemistry, 2017).

± gives the standard deviation of the averaged measurements.
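Note: End-point A600 read in BHI broth at 37 °C with 2% DMSO, inhibition computed as (1 − OD with compound plus ceftriaxone ÷ OD with ceftriaxone only) × 100.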

The test deals with Listeria monocytogenes 10403S. The test is described as follows: growth inhibition relative to ceftriaxone-alone control; higher = stronger potentiation of ceftriaxone growth inhibition. The settings on record: 10 µM; ceftriaxone 1 ug/ml; 12 h.
As for `C[C@@H](Oc1cc(-n2cnc3ccc(OC4CCN(C)CC4)cc32)sc1C(N)=O)c1ccccc1Cl`, the growth inhibition came out at 0.604 ± 2.5%.

In the case of `CC(C)c1cnn2c(NCc3ccccc3)cc(NCCCCCCN)nc12`, the growth inhibition was 102 ± 5.9%.

For the compound `O=C(O[C@H]1CN[C@H](C#Cc2cc3ncnc(Nc4ccc(Cc5ccccc5)cc4)c3s2)C1)N1CCOCC1`, the growth inhibition is -6.43 ± 10%.

As for `Nc1cccc(-c2cc3c(Oc4cccc(O)c4)ncnc3[nH]2)c1`, the growth inhibition is -3.72 ± 8.2%.

Consider `CCN(CC)S(=O)(=O)c1ccc(OC)c(Nc2ncc(-c3ccccc3)o2)c1`, for which the growth inhibition was -5.97 ± 2.9%.

As for `Cc1nnc(-c2ccc(C)c(-c3ccc(C(=O)Nc4cccc(C#N)c4)cc3)c2)o1`, the growth inhibition was 6.6 ± 12%.

Consider `Nc1nc(-c2ccc(F)cc2)c(-c2ccc3ncccc3n2)s1`, for which the growth inhibition is -1.57 ± 2.7%.

With `Fc1ccc(-c2nn3ncccc3c2-c2ccnc(Nc3ccc4c(c3)OCCO4)n2)cc1`, the growth inhibition is -7.99 ± 5.2%.

In the case of `O=C1Nc2ccccc2/C1=C1/Nc2ccccc2C1=O` [Indirubin], the growth inhibition was -11.4 ± 11%.

On to `OCCCNc1nccc(-c2c(-c3ccc(F)cc3)nn3cc(C(F)(F)F)ccc23)n1`, for which the growth inhibition came to 15.6 ± 7.1%.

In the case of `CCCS(=O)(=O)Nc1ccc(F)c(C(=O)c2c[nH]c3ncc(-c4ccc(Cl)cc4)cc23)c1F` [Vemurafenib (PLX4032)], the growth inhibition was -29.7 ± 26%.

Turning to `CCc1cccc(CC)c1NC(=O)N1Cc2[nH]nc(NC(=O)c3ccc(N4CCN(C)CC4)cc3)c2C1`, the growth inhibition turned out to be 33.1 ± 4.9%.

In the case of `COc1cc2c(cc1Nc1nc(N3CCc4ccccc43)c3cc[nH]c3n1)N(C(=O)CN(C)C)CC2`, the growth inhibition amounted to 7.28 ± 0.39%.

In the case of `COc1cc2c(cc1Nc1nc(Nc3cccc(F)c3C(N)=O)c3cc[nH]c3n1)N(C(=O)CN1CCN(C(C)C)CC1)CC2`, the growth inhibition was -7.97 ± 11%.
